Source: PubChem BioAssay (National Center for Advancing Translational Sciences (NCATS))
Anthrax LT inh: inhibitors of anthrax lethal toxin internalization; hit rate 0.67% among 70,000; AID 912; Potency, µM (highest dose often 40 µM), for inactives: at the highest dose activity change, negative = inhibition, most hits filed as inhibitors; Cells, anthrax lethal toxin internalization, FRET ratio (460/530); further: on the % scale 0 is the no-effect control and ±100 the full control effect; nearly all actives have a fitted effect of over 50% in size
SmPrx2 inh: blocks S. mansoni peroxiredoxin 2 enzymatic activity. S. mansoni Prx2 activity coupled to TGR/GSH (TGR is thioredoxin glutathione reductase), NADPH fluorescence loss, qHTS. Potency, µM. hit rate 0.07% among 65,000. AID 448
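qHTS, coupled TGR/Prx2 format; 15 min compound preincubation at RT; reaction started with H2O2 (2.5 mM aliquot); kinetic NADPH fluorescence decrease, ex 365/em 450 nm.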
AmpC inh det: AmpC beta-lactamase inhibition, detergent assay. P00811. purified AmpC, nitrocefin hydrolysis with detergent. Potency, µM (series often up to 28.7 µM), for the others: at the top dose activity change, negative = inhibition. hit rate 0.09% among 71,000. AID 584; active means well fitted curve in the direction sought with a large enough effect; inconclusive means small, poorly fitted or top-dose-only effect; further: on the % scale 0 is the no-effect control and ±100 the full control effect
Target sequence (P00811 whole entry, looked up): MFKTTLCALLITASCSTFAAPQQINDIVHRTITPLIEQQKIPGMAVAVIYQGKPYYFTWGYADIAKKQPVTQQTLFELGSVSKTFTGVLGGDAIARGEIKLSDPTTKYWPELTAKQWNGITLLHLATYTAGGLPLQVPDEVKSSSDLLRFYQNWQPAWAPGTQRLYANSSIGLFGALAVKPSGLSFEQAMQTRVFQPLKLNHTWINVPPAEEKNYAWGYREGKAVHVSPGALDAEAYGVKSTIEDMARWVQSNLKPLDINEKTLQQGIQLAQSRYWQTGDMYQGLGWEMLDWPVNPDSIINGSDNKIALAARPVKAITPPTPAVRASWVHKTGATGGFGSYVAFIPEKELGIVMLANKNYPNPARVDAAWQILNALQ
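E. coli AmpC (5.3 nM) in 20 mM phosphate pH 7.0 with 0.01% Triton X-100, preincubated 15 min RT with compound; nitrocefin (2 uL of 800 uM stock) hydrolysis followed by 480 nm absorbance every 20 s over 4 min.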
AmpC inh no det: blocks E. coli AmpC beta-lactamase in absence of detergent; AmpC nitrocefin hydrolysis, absorbance 480 nm, no detergent; Potency, µM (titrated, usually from 28.7 µM), for inactives: at the highest dose activity change, negative = inhibition; hit rate 1.8% among 71,000; AID 585; further: % of control where 0% means no effect
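Enzyme, pH 7.0 phosphate. Compound titrations were pre-incubated with AmpC for 15 min at room temperature before nitrocefin (stock 800 uM) addition; product formation was recorded at 480 nm every 20 s for 4 min.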
Numbers without * were called inactive; ? = inconclusive; . = not tested or not shown; ! = a repeat was not active; [ ] = remark or other dose. A selection: hits, their analogues and other compounds. The true share with any hit is near 2.4%. Unless noted, the call rests on the fitted dose curve. Potency means the concentration at half of the fitted maximal effect.

SMILES | Anthrax LT inh | SmPrx2 inh | AmpC inh det | AmpC inh no det
O=C(c1ccco1)N1CCN(c2ncccn2)CC1 | -13% | >57 | 14% | 4µM*[single pt active]
O=C(O)CC1Sc2ccccc2NC1=O (stereo not drawn) | -7% | >57 | -1% | -6%
CCc1ccc(C2CC(=O)N3CN(c4ccccc4)CSC3=C2C#N)cc1 (stereo not drawn) | -13% | >57 | 7% | 20µM*[single pt active]
COC(=O)[C@H](Cc1ccccc1)NC(=O)[C@@H](C)CO | 6%[1.6 µM] | . | . | .
Cn1nc(-c2ccc(Cl)cc2)c2cc(C(=O)N3CCN(c4ccccc4)CC3)sc21 | ? | >57 | 13% | 4µM*[single pt active]
CCOC(=O)C1CCN(CCC(=O)Nc2cccc(Cl)c2)CC1 | 10µM* | >57 | 1% | -10%
COCCCNC(=O)CCCn1c(=O)[nH]c2ccccc2c1=O | -10% | >57 | -4% | -9%
Cc1ccccc1-c1nc(CN2CCC(C(=O)NCCCN3CC(C)CC(C)C3)CC2)c(C)o1 (stereo not drawn) | 2.5µM* | >57 | -3% | 34%
Nc1ncnc2c1ncn2[C@H]1O[C@@H](C(=O)O)[C@@H](O)[C@H]1O | 5%[8 µM] | >11 | -1%[5.75 µM] | 1%[5.75 µM]
Cc1csc(NC(=O)C2CCCN(S(=O)(=O)c3cccnc3)C2)n1 (stereo not drawn) | -1% | >57 | 14% | 3.2µM*[single pt active]
CNC(=O)[C@@H]1O[C@@H](n2cnc3c(NCc4cccc(I)c4)ncnc32)[C@H](O)[C@@H]1O | -8% | >57 | -3% | 62%
O=C1CCn2nc(-c3ccc(Cl)cc3)cc2N1 | -13% | >57 | 11% | 4µM*[single pt active]
Cc1ccc2c(CC(=O)Nc3sccc3C(N)=O)coc2c1 | -12% | >57 | -2% | 13µM*[single pt active]
COc1ccc2[nH]cc(CCNc3ncnc4ccc(-c5cccnc5)cc34)c2c1 | -10% | >57 | 9% | 0%
COc1cccc(-c2ccc3ncnc(N(C)Cc4ccco4)c3c2)c1 | ? | >57 | 10µM* | 6.3µM*
COc1ccc(CNc2ncnc3ccc(-c4c(C)noc4C)cc23)c(OC)c1 | ? | >57 | 9% | 32%
N[C@@H](C(=O)O)[C@@H]1C[C@H]1C(=O)O | 3% | >57 | -2% | -10%
Cc1ccc(-c2nnn(CC(=O)N(c3cccc(F)c3)C(C(=O)NC3CCCC3)c3ccco3)n2)o1 (stereo not drawn) | -9% | >57 | -4% | 13µM*
CN(Cc1ccco1)c1ncnc2ccc(-c3ccccc3C#N)cc12 | ? | >57 | 8% | 72%
CO[C@]1(NC(=O)C2SC(=C(C(N)=O)C(=O)O)S2)C(=O)N2C(C(=O)O)=C(CSc3nnnn3C)CS[C@H]21 (stereo partly drawn) | 0.5µM* | >57 | 2µM* | ?
CC(C)(C)NC(=O)C(Cc1ccccc1)NS(=O)(=O)c1ccc2c(c1)CCC(=O)N2 (stereo not drawn) | 6% | >57 | 14% | -6%
CC(C)(N)C(=O)N[C@@H]1C(=O)N2[C@@H]1SC(C)(C)[C@H]2C(=O)O | -3%[8 µM] | >57 | 1.3µM* | 0.5µM*
NC(=O)c1ncn([C@@H]2O[C@@H](CO)[C@@H](O)[C@H]2O)n1 | . | ? | -3% | 8%
COC(=O)N1CCN(C(=O)Cc2ccc(Cl)c(Cl)c2)[C@H](CN2CCCC2)C1 | ? | 14*! | 1% | 36%
CC(C)Cc1cc(C(=O)Nc2ccc(F)cc2F)no1 | -14% | >57 | 11% | 4µM*[single pt active]
SMILES | Anthrax LT inh | SmPrx2 inh | AmpC inh det | AmpC inh no det
Cc1ccccc1NC(=O)CN1C(=O)COc2ccc(Cl)cc21 | 10µM* | >57 | 12% | 2%
N[C@H](Cn1cc(I)c(=O)[nH]c1=O)C(=O)O | ? | >57 | -3% | 2%
COc1ccc(C2C(C(C)=O)=C(C)Nc3ncnn32)cc1OC (stereo not drawn) | ? | >57 | 0% | -5%
CC#C[C@@]1(O)CC[C@@H]2[C@@H]3CCC4=CC(=O)CCC4=C3[C@@H](c3ccc(N(C)C)cc3)C[C@]21C | ? | >57 | 0% | 105%
N#Cc1c(N)nc2c(c1-c1ccc3c(c1)OCO3)CCCCCC2 | -25% | >57 | 0% | 8%
Cc1nonc1NC(=O)CSc1nc(C2CCCCC2)nc2ccccc12 | ? | >57 | -2% | -13%
C(=NC1CCCCC1)=NC1CCCCC1 | 4µM* | . | 12% | -12%
N#Cc1c(-c2ccccc2)cc(-c2ccco2)c(C#N)c1N | ? | . | 12% | 6.3µM*
CN(CC(CC(=O)Nc1nncs1)c1ccccc1)S(=O)(=O)c1ccccc1 (stereo not drawn) | 5% | >57 | 9% | 4µM*[single pt active]
CCOC(=O)c1nnn(CC(=O)Nc2cc(Cl)ccc2C)c1C(=O)OCC | 7.9µM* | >57 | -3% | 16%
C=CCn1c(SCCCC)nc(O)cc1=O | -3% | >57 | 11% | 4µM*[single pt active]
CCNS(=O)(=O)c1ccc(C)cc1 | 1% | . | 7% | -5%
CC(=O)N1CCC2(CCCN(C(=O)Nc3cccc(C#N)c3)C2)CC1 | ? | >57 | 1% | 26%
CCN1CCN(CCC(=O)Nc2ccccc2OC)CC1 | -12% | >57 | -5% | -3%
N#Cc1c(-c2ccc(Cl)cc2Cl)nc2n(c1=O)CCS2 | ? | >57 | 0% | 10µM*[single pt active]
CN(C)Cc1c[nH]c2ccccc12 | ? | >57 | 0% | 85%
O=C(NCCN1CCC(Cc2ccccc2)CC1)C1CCCN(S(=O)(=O)c2cnc[nH]2)C1 (stereo not drawn) | -3% | >57 | 11% | 4µM*[single pt active]
COc1cccc(-c2nc(NCc3cccnc3)c3ccccc3n2)c1 | -20% | >57 | 13µM* | ?
COc1ccc(C(C)(C)C)cc1NC(=O)Nc1ccc2c(c1)OCO2 | 10µM* | >57 | 0% | -4%
O=C1C[C@H]2OCCC=C3CN4CC[C@@]56c7ccccc7N1[C@@H]5[C@H]2[C@H]3C[C@@H]46 | ? | >57 | 3% | -9%
CN1[C@@H]2CC[C@H]1CC(O[C@@H](c1ccccc1)c1ccc(Cl)cc1)C2 (stereo partly drawn) | 10µM* | >57 | 5% | 99%
Cc1cc(C)cc(N(CC(=O)N2CCc3ccccc32)S(=O)(=O)c2c(C)noc2C)c1 | 2µM* | >57 | 11% | 4µM*[single pt active]
CCOc1ccc(NC(=O)c2nnn(CC(=O)Nc3ccccc3OC)c2N)cc1 | -2% | >57 | 5% | 12%
Nc1ccc2cc3ccccc3cc2c1 | ? | . | 12% | 2.5µM*
O=C(Nc1nc(-c2ccccn2)cs1)C1COc2ccccc2O1 (stereo not drawn) | ? | >57 | 12% | 10%
O=C=Nc1ccc(Cc2ccc(N=C=O)cc2)cc1 (tested in a mixture with another compound) | -7%[8 µM] | >57 | -4%[5.75 µM] | -10%[5.75 µM]
CC/C=C\CC[C@H](OC(=O)c1ccc(Br)cc1)C1=CCCCC1=O | -7%[8 µM] | . | . | .
C[N+](C)(C)/N=C\c1ccc(O)c(O)c1 | ? | >57 | -3%[5.75 µM] | 6%[5.75 µM]
N/C(=N\O)c1cn([C@@H]2O[C@@H](CO)[C@H](O)[C@@H]2O)c2ncnc(NO)c12 | -19%[8 µM] | >57 | -5%[5.75 µM] | -16%[5.75 µM]
CCOC(=O)C1C(=O)Oc2ccc3ccccc3c2C1C1CCOC1=O (stereo not drawn) | -11% | >57 | 14% | 4µM*[single pt active]
